From PubChem BioAssay

tested on: XIP peptide (Xip251-270) binding; test: small-molecule binders of XIP peptide, primary screen, biochemical, small-molecule microarray, fluorescence 635/667 nm, 0.1 µg/mL protein (AID 1182); details: fluorescent protein binding, 635 nm, higher = more signal, called active from +8 up or from −8 down

Composite z-score, inactive:
COc1ccc(O[C@H]2C=C[C@@H](c3ccccc3)O[C@@H]2CON=C(C)C)cc1 0.862
COc1cccc([C@H]2Oc3ccc(OC)cc3C(=NO[C@@H]3O[C@H](COC(C)=O)[C@@H](OC(C)=O)[C@H](OC(C)=O)[C@H]3OC(C)=O)[C@@H]2O)c1 -0.481
CCCCC#C[C@@H]1C=C[C@H](Oc2ccc(C(=O)OC)cc2)[C@@H](COC(=O)OCC)O1 -0.464
CCC(=O)[C@@]1(O)C(=O)N2C(=C3C(=O)OCC[C@@H]31)N(Cc1ccccc1)C(C)=C(C(=O)OC)[C@H]2c1ccccc1 -0.0955
C[C@H]1Cc2c(COc3ccccc3)nc3c(c2CO1)CN(CCOc1ccccc1)CC3 -0.279
CCOC(=O)NN=C1C[C@@H](O)[C@@H](O)[C@@H]2[C@@H]3C(=O)N(Cc4ccc5c(c4)OCO5)C(=O)[C@@H]3CC[C@H]12 2.21
COc1cccc([C@H]2Oc3ccc(OC)cc3C(=NO[C@@H](C)c3cn([C@H](CO)Cc4ccccc4)nn3)[C@@H]2O)c1 0.213
CO[C@@H]1COC(=O)[C@H](CCSC)NC(=O)CC=C[C@@H](C)COC(=O)CCC[C@H]1C 1.2
CO[C@@H]1COC(=O)CC=C[C@@H](C)[C@H](OC)COC(=O)[C@@H](C)COC(=O)CC=C[C@H]1C -0.0671
Cc1cc2c(nc1C)CCCCN2CC(C)ON=C1[C@H]2CCn3c(=O)n(-c4ccccc4)c(=O)n3[C@H]2[C@H](O)[C@@H]2O[C@H]12 (stereo partly specified) -0.239
CCOC(=O)NN=C1C[C@@H](O)[C@@H](O)[C@@H]2[C@@H]3C(=O)N(c4cccc(Oc5ccccc5)c4)C(=O)[C@@H]3CC[C@@H]12 0.187
COc1ccc(COC(=O)NN=C2C[C@@H](O)[C@@H](O)[C@@H]3[C@@H]4C(=O)N(c5cccc(Oc6ccccc6)c5)C(=O)[C@@H]4CC[C@@H]23)cc1 -0.378
COC(=O)[C@H](C)NC(=O)CCC1CC(OC(=O)NCc2ccc3c(c2)OCO3)CC2(CCCC(COC(=O)NCC(c3ccccc3)c3ccccc3)O2)O1 (stereo partly specified) 1.93
CO[C@H]1COC(=O)[C@H](C)NC(=O)[C@@H](C)COC(=O)[C@H]2CCCN2C(=O)CC=C[C@H]1C -0.077
O=C1[C@H]2[C@H]3[C@H](O)[C@H](O)CC(=NO[C@@H]4O[C@H](CO)[C@@H](O)[C@H](O)[C@H]4O)[C@H]3CC[C@H]2C(=O)N1c1cccc(Oc2ccccc2)c1 -0.373
CC(=O)OC[C@H]1O[C@H](C#Cc2ccccc2)C=C[C@@H]1OC(C)=O -0.794
COc1ccc(C#C[C@@H]2C=C[C@H](OC(C)=O)[C@@H](COC(C)=O)O2)cc1 3.11
CC(=O)Nc1ccc([C@@H]2N[C@H](C(=O)O)CC[C@H]2C)cc1 -0.0813
COC(=O)CC=C[C@@H](C)[C@@H]1C=C[C@H](O)[C@@H](CO)O1 0.0118
CC(=O)OC[C@H]1O[C@@H](ON=C(C)CCN2CCCc3nc(C)c(C)cc32)[C@H](OC(C)=O)[C@@H](OC(C)=O)[C@@H]1OC(C)=O -0.444
CCOC(=O)[C@H](CC(C)C)NC(=O)CCC1CC(OC(=O)NCCc2ccc(F)cc2)CC2(CCCC(COC(=O)NCCC(C)C)O2)O1 (stereo partly specified) -0.0575
CC(C)(C)N1C(=O)[C@H]2[C@H]3[C@H](O)[C@H](O)CC(=O)[C@@H]3CC[C@H]2C1=O -0.138
CC(=O)OC[C@H]1O[C@H](CCON=C2[C@H]3CCn4c(=O)n(-c5ccccc5)c(=O)n4[C@H]3[C@H](O)[C@@H]3O[C@H]23)C=C[C@@H]1OC(C)=O 0.149
CC(C)CON=C1C[C@@H](O)[C@@H](O)[C@@H]2[C@@H]3C(=O)N(C(C)(C)C)C(=O)[C@@H]3CC[C@H]12 1.9
O=C(NN=C1C[C@@H](O)[C@@H](O)[C@@H]2[C@@H]3C(=O)N(Cc4ccccc4)C(=O)[C@@H]3CC[C@@H]12)OCc1ccccc1 -0.0255
CCc1cc2c(nc1CC)CCN(CCC(C)=NO[C@@H](C)c1cn([C@H](CO)Cc3ccccc3)nn1)C2 0.444
CC[C@@H](c1ccccc1)n1c(=O)n2n(c1=O)[C@H]1[C@H](O)[C@@H]3O[C@@H]3C(=O)[C@H]1CC2 -0.144
CCOC(=O)[C@H](CC(C)C)NC(=O)CCC1CC(OC(=O)NCc2cccc3ccccc23)CC2(CCCC(COC(=O)NCCC(C)C)O2)O1 (stereo partly specified) -0.299
COC(=O)[C@@H]1CC[C@@H](C)[C@H](c2ccc(Br)cc2)N1 -0.0456
C#CCCCON=C1C[C@@H](O)[C@@H](O)[C@@H]2[C@@H]3C(=O)N(C(C)(C)C)C(=O)[C@@H]3CC[C@@H]12 -0.0287
Cc1cc2c(nc1C)CCCCN2CC(C)ON=C[C@@H](C)[C@H](OCc1ccccc1)C(C)C (stereo partly specified) -0.398
CC(C)=NOC[C@@H](C)[C@H](OCc1ccccc1)C(C)C -0.0088
CCOC(=O)[C@H](Cc1ccccc1)NC(=O)CCC1CC(OC(=O)NCCc2ccc(F)cc2)CC2(CCCC(COC(=O)NCCCN3CCCC3=O)O2)O1 (stereo partly specified) 0.414
O=C1CCCC(C2=CCCCC2=O)C1 (stereo unspecified) -0.273
CCOC(=O)[C@H](Cc1ccccc1)NC(=O)CCC1CC(OC(=O)NCc2ccc3c(c2)OCO3)CC2(CCCC(COC(=O)NCCC(C)C)O2)O1 (stereo partly specified) 0.644
O=C1[C@H]2[C@H]3[C@H](O)[C@H](O)CC(=NOCc4ccccc4)[C@@H]3CC[C@H]2C(=O)N1Cc1ccc2c(c1)OCO2 0.135
